Results from PubChem BioAssay AID488966 (Southern Research Specialized Biocontainment Screening …, 2010).
“And” between values parts separate entries of the source, which are not always exact repeats. Identical values can stand only once. The whole screen tested about 340,000 compounds, of which about 55 (0.02%) were called active.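 How the source made its calls: active means phage lysis inhibition, versus mean bacterial control, above a set limit; inconclusive means no clear call, values can overlap the other calls; inactive means the rest.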 The list is a sample of the results. Entries with a potency or affinity are not part of this list.

Assay: inhibition of K1F phage lysis, E. coli UTI89, bacterial capsule biogenesis inhibitors, alamar blue (AID 488966);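 further: capsule biogenesis inhibitors block K1F phage lysis so surviving cells raise fluorescence; higher fluorescence means more inhibition of phage lysis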
Conditions: 2 h; inhibition: at 100 µM, active compounds read high unless noted; series mostly up to 300 µM

inhibition, inactive:
CC(OC(=O)CCCN1C(=O)c2ccccc2C1=O)C(=O)Nc1ncc(Cl)cc1Cl (configuration not stated) 0.75%, C[C@H](CO)N1C[C@H](C)[C@@H](CN(C)Cc2ccc(C(=O)O)cc2)Oc2c(NS(=O)(=O)c3ccccc3)cccc2C1=O 0.71%, COc1cc(/C=N/N=C(N)N)ccc1OCc1ccc(Cl)cc1 1.12%, Cc1ccccc1CN1CCN(CCCc2ccccc2)C(CCO)C1 (configuration not stated) 0.26%, COc1ccc(CC(=O)Nc2ccc(N3CCOCC3)cc2)cc1OC -0.16%, COc1ccc2cc(C(=O)NCCCN3CCCC3=O)[nH]c2c1 0.11%, CCN(CC)c1ccc2c(O)cc(=O)oc2c1 0.26%, Cc1ccc(NC(=O)CN(C)C(=O)Cn2nnc(-c3ccccc3C)n2)cc1 -2.28%, O=C(CCc1ccccc1)N=C1SC2CS(=O)(=O)CC2N1c1ccc(F)cc1 (configuration not stated) 0.07%, CCC1(CC)C(=O)NC(=O)NC1=NCCc1c[nH]c2ccccc12 8.91%, COc1ccc2nc(NC(C)=O)sc2c1 0.03%, COC(=O)c1cc(OC)c(OC)cc1NC(=O)CN1CCOCC1 1.47%, Cc1c(NC(=S)NC(=O)c2cccc([N+](=O)[O-])c2)c(=O)n(-c2ccccc2)n1C -0.17%, O=C(CSc1nc2c(cnn2-c2ccccc2)c(=O)[nH]1)NC1CCS(=O)(=O)C1 (configuration not stated) -0.1%, NC(N)=N/N=C/c1ccc(OCc2ccc(Cl)cc2)cc1 -12.3%, CCC(=O)N1c2ccc(S(=O)(=O)N3CCCCC3)cc2CC1C (configuration not stated) 0.16%, N=C(N)c1ccccc1 3.36% and 4.08%, CC(C)/C=C1\CCc2c([nH]c3ccccc23)C1=O 0%, Cc1ccccc1OCC(=O)Nc1ccc(C(=O)Nc2ccccc2C(=O)O)cc1 0.645% [at 50 µM, active compounds read high], COc1ccc(-c2c(C)oc3c(CN4CCOCC4)c(O)ccc3c2=O)cc1 0.06%, NC(N)=N/N=C/c1ccc(OCc2ccccc2)c(OCc2ccccc2)c1 1.28%, CCSc1ccccc1C(=O)Nc1ccc([N+](=O)[O-])cc1OC -0.1%, COc1ccc(C(=O)NNC(=O)CCc2nc3ccccc3c(=O)[nH]2)cc1 -0.85%, N=C1/C(=C\c2ccc(SCc3ccco3)o2)C(=O)N=C2SC=NN12, CN(C)C1=NC[C@H](Cc2ccccc2)N1CC1CCCC1 6.41%, Cc1ccc(C(=O)ONc2ccc(N=NC(=O)c3ccccc3O)cc2)cc1 -1.4%, CCOC(=O)c1ccc2[nH]c3c(c2c1)CCCC3 0.13%, COC(=O)Nc1nc(Sc2ncc(C(F)(F)F)cc2Cl)n[nH]1 1.11%, COc1cc(/C=N/O)ccc1OCc1ccccc1Cl 2.6%, O=C(C1CCCO1)N1CCN(S(=O)(=O)c2ccc(F)cc2)CC1 (configuration not stated) -0.11% [at 50 µM, active compounds read high], CN(C(=O)Cn1c(=O)oc2cc(S(=O)(=O)N3CCCC3)ccc21)C1CCCCC1 0.1%, O=C1CCCN1C(=O)CSc1ccc2ccccc2n1 0.65% [at 50 µM, active compounds read high], Cc1ccc(C(C)(C)C)cc1S(=O)(=O)Nc1cccc(C(=O)N2CCN(c3ccccn3)CC2)c1 -1.06% [at 50 µM, active compounds read high], c1ccc2c(-c3cncc4ccccc34)cncc2c1 0.59%, O=C(COc1ccc2c(-c3ccccc3)cc(=O)oc2c1)NCCCn1ccnc1 -2.78%, COc1ccc(C(=O)Nc2ccc3c(c2)nc(CCNC(C)=O)n3C)cc1 5.13%, Cc1ccccc1NC(=O)CCN1CCN(C)CC1 -0.19%
